In all, about 13,000 compounds went through this assay and about 3,200 (25%) showed an effect of 50% or more. Some of the results follow.

This experiment relates to P. falciparum stage V gametocytes. Details: BacTiter-Glo ATP luminescence viability of purified stage V gametocytes in 384-well plates, per cent inhibition versus DMSO. The conditions noted are these: 48 h, 5 µM; inhibitor.
For the compound `COC(=O)C(C)(C)c1ccc(CC(C)NCC(O)c2cccc(C(F)(F)F)c2)cc1` (centres unmarked) [TCMDC-131482], the “% Inhibition” value is 7.113%.

Regarding `Cc1nc(-c2cccc(Nc3nccc(NCC(O)c4ccccc4)n3)c2)cs1` (centres unmarked) [TCMDC-136565], the “% Inhibition” value is 4.289%.

Turning to `CCCCN(C(=O)c1ccccc1Cl)c1nnc(-c2ccccc2C)s1` [TCMDC-125120], the “% Inhibition” value is -1.012%.

With `COc1cncc(/C=C/c2cncc(C(=O)NCCc3ccc(Cl)cc3Cl)c2)c1` [TCMDC-134508], the “% Inhibition” value turned out to be -1.142%.

For the compound `CC(=O)Nc1ccc(OCCCCN(Cc2ccccc2C(F)(F)F)c2ccc(C(F)(F)F)c(C#N)c2)c(Cl)c1` [TCMDC-133358], the “% Inhibition” value is 47.4%.

In the case of `Cc1ccc(NS(=O)(=O)c2ccc(C(C)N3CCC(N4CCCCC4)CC3)cc2)cc1C` (centres unmarked) [TCMDC-133540], the “% Inhibition” value is given as 11.79%.

As for `Cc1cccc(C)c1C1CCN(C2CCC(NC(=O)/C=C/c3ccccc3)CC2)CC1` (stereo not drawn) [TCMDC-132879], the “% Inhibition” value is recorded as -22.62%.

Consider `O=C(/C=C/c1ccc(Cl)c(Cl)c1)N(Cc1ccccc1)C1CCC(CN2CCC(c3c[nH]c4ccccc34)CC2)CC1` (centres unmarked) [TCMDC-140359], for which the “% Inhibition” value was found to be 26.1%.

Turning to `FC(F)(F)c1cnc(Sc2nnc(-c3ccco3)o2)c(Cl)c1` [TCMDC-125006], the “% Inhibition” value was found to be -49.8%.

Consider `Clc1ccc2c(NCc3ccccn3)ccnc2c1` [TCMDC-125103], for which the “% Inhibition” value is recorded as 3.053%.

As to `CCNc1cc(C)nc(Nc2ccc(NC(=O)c3ccccc3)cc2)n1` [TCMDC-124988], the “% Inhibition” value is listed as -14.46%.

Consider `Cc1ccccc1CN1CCCN(Cc2ccc(C(=O)Nc3ccc(C(C)(C)C)cc3)cc2)CC1` [TCMDC-136429], for which the “% Inhibition” value is given as -4.144%.

As to `CN1CCN(CCCN(Cc2cccc(-c3cccc(CNC4CCCC4)c3)c2)C(=O)CCC2CCCC2)CC1` [TCMDC-140555], the “% Inhibition” value is 119.1%.

Take `O=C(Nc1cccc(C(F)(F)F)c1)c1cccc(S(=O)(=O)NCC2CCCN(Cc3ccccc3)C2)c1` (centres unmarked) [TCMDC-133685]: the “% Inhibition” value is reported as -6.422%.

Turning to `CC/N=C(/NCCCCCCN/C(=N/CC)NCc1ccccc1)NCc1ccccc1` [TCMDC-137726], the “% Inhibition” value was -33.37%.

Turning to `O=C(Nc1nc(-c2ccccn2)cc2ccccc12)c1cccc(Cl)c1` [TCMDC-123886], the “% Inhibition” value is given as 116.1%.

Take `COc1ccc(OCCCN2CCN(CC(c3ccc(F)cc3)N3CCN(C(C)C)CC3)CC2)c2ccccc12` (centres unmarked) [TCMDC-135639]: the “% Inhibition” value was determined as 74.93%.

Take `c1ccc2[nH]c(CN(Cc3nc4ccccc4[nH]3)Cc3nc4ccccc4[nH]3)nc2c1` [TCMDC-124132]: the “% Inhibition” value came to -49.22%.

On to `COc1ccc(NC(=O)C2c3ccccc3C(=O)N(C3CCCC3)C2c2cccs2)c(OC)c1` (stereo not drawn) [TCMDC-125288], for which the “% Inhibition” value turned out to be -16.95%.

Regarding `CCOC(=O)c1cn(CC)c2cc(N3CCCCCC3)c(F)cc2c1=O` [TCMDC-124160], the “% Inhibition” value came out at 58.45%.

Turning to `O=C(Nc1cccc(-c2ccc(-c3nc4ccccc4[nH]3)cc2)c1)c1cnn2cccnc12` [TCMDC-136866], the “% Inhibition” value is recorded as -17.05%.

Regarding `O=C(NCCCCN1CCN(c2cccc(Cl)c2Cl)CC1)c1ccc2c(c1)CCN(C1CCC1)CC2` [TCMDC-136053], the “% Inhibition” value is recorded as 20.89%.

For `CCNc1cc(C)nc(Nc2ccc(NC(=O)c3ccccc3Br)cc2)n1` [TCMDC-124985], the “% Inhibition” value was 22.04%.

Consider `COc1ccc2nccc([C@@H](O)CN3CCC(NCc4cc5oc(=O)[nH]c5cc4F)CC3)c2c1` [TCMDC-141140], for which the “% Inhibition” value is listed as 3.08%.

Turning to `Cc1[nH]c(C)c(-c2ccc(CCc3cccc(C(F)(F)F)c3)nc2)c(=O)c1Cl` [TCMDC-136014], the “% Inhibition” value is 76.88%.

With `O=[N+]([O-])c1cc(C(c2ccc(O)c([N+](=O)[O-])c2)C(Cl)(Cl)Cl)ccc1O` [TCMDC-124158], the “% Inhibition” value is 25.13%.

Take `COc1ccc(Nc2nccc(N3CCC(NC(=O)c4cccc(NC(C)=O)c4)C3)n2)cc1` (centres unmarked) [TCMDC-133611]: the “% Inhibition” value was -20.16%.

`O=C(NC1CCC(N2CCC3(CC2)C(=O)NCN3c2ccccc2)CC1)c1cc2ccccc2[nH]1` (stereo not drawn) [TCMDC-132886]: the “% Inhibition” value amounted to 76.36%.

Turning to `CN1CCN(CCCCCNc2c3ccccc3nc3ccccc23)CC1` [TCMDC-137541], the “% Inhibition” value was determined as 96.5%.

Regarding `COc1ccc(S(=O)(=O)N(c2cc(Br)cc3c2OCC3)S(=O)(=O)c2ccc(OC)c(N3CCN(C)CC3)c2)cc1N1CCN(C)CC1` [TCMDC-139809], the “% Inhibition” value is listed as 54.84%.

With `CS(=O)(=O)NCCCNCc1ccc(-c2ccc(-c3nc4cc(C(F)(F)F)ccc4[nH]3)s2)cc1.O=C(O)C(F)(F)F` [TCMDC-133076], the “% Inhibition” value is -24.74%.

In the case of `COc1ccc(-c2ccc(NC(=O)c3cccc(Cl)c3)c(F)c2)cc1CNC(C)C` [TCMDC-132766], the “% Inhibition” value is recorded as 31.53%.

Consider `CN1CCC(N2CCN(Cc3ccc(-c4ccc(-c5nc6ccccc6[nH]5)s4)cc3)CC2)CC1` [TCMDC-133851], for which the “% Inhibition” value is listed as 67.23%.

For the compound `COC(=O)c1cccc(CNCc2cccc(-c3ccc(-c4nc5cc(C(F)(F)F)ccc5[nH]4)cc3)c2)c1.O=C(O)C(F)(F)F` [TCMDC-132955], the “% Inhibition” value turned out to be -38.35%.

On to `NC(N)=NN=Cc1ccc2c(ccc3ccccc32)c1` [TCMDC-137912], for which the “% Inhibition” value amounted to 86.91%.

As for `O=C(N[C@@H](Cc1ccccc1)C(=O)NCc1cccc2ccccc12)c1ccc(O)c(-c2ccc(Cl)c(Cl)c2)c1` [TCMDC-140877], the “% Inhibition” value was 23.34%.

`O=C(/C=C/c1ccc(Cl)c(Cl)c1)N1CCC(CN2CCC(c3c[nH]c4ccccc34)C(O)C2)CC1` (stereo not drawn) [TCMDC-139825]: the “% Inhibition” value was -12.75%.

As for `Cc1ccc(O)cc1Nc1c(C(N)=O)cnc2ccc(-c3cncs3)cc12` [TCMDC-138565], the “% Inhibition” value is recorded as 46.98%.

On to `CS(=O)(=O)CCNc1cc(N2CCc3ncnc(Nc4ccc(OCc5cccc(F)c5)c(Cl)c4)c3C2)ncn1` [TCMDC-135477], for which the “% Inhibition” value worked out at 58.91%.

For the compound `Cc1[nH]c(C)c(-c2ccc(CCc3ccc(N)cc3)cc2)c(=O)c1Cl` [TCMDC-135678], the “% Inhibition” value was 70.67%.

`COc1cccc(CNC[C@@H](O)[C@H](Cc2ccccc2)NC(=O)c2cc(OC(C)C)cc(N3CCCCS3(=O)=O)c2)c1` [TCMDC-134522]: the “% Inhibition” value is reported as -6.565%.

Turning to `CN(CC(=O)Nc1ccc(F)c(F)c1F)c1ncnc2sc(-c3ccccc3)cc12` [TCMDC-124491], the “% Inhibition” value is on record as 23.36%.

On to `O=C(CCCC(=O)Nc1ccc(C2=NCCN2)cc1)Nc1ccc(C2=NCCN2)cc1` [TCMDC-138427], for which the “% Inhibition” value is -1.956%.

`O=C(N[C@@H](Cc1ccccc1)C(=O)NCCN1CCCCC1)c1ccc(O)c(-c2cccc(C(F)(F)F)c2)c1` [TCMDC-140816]: the “% Inhibition” value came to 36.65%.

Take `O=S(=O)(NCCN1CCCC1)c1cccc(-c2ccc(CNCc3ccc(F)cc3)cc2)c1` [TCMDC-132289]: the “% Inhibition” value was 105.2%.

With `CCC[C@@H]([C@@H](CC1CCC(C)CC1)C(=O)N[C@@H](CO)C(=O)Nc1nccs1)N(O)C=O` (some centres unmarked) [TCMDC-138150], the “% Inhibition” value is listed as 0.01446%.

As to `COc1cc(NC(=O)Nc2ccc([N+](=O)[O-])cc2OC)c(OC)cc1Cl` [TCMDC-124366], the “% Inhibition” value was 14.63%.

As for `CCOC(=O)COc1cccc(CNc2ccc3nc(N)nc(N)c3c2)c1` [TCMDC-137822], the “% Inhibition” value turned out to be 100.9%.

In the case of `COc1ccc(Nc2nccc(NCC(O)c3ccc(C(F)(F)F)cc3)n2)cc1` (centres unmarked) [TCMDC-136595], the “% Inhibition” value is -79.42%.

With `COc1ccc(C(=O)Nc2cc(Br)c3c(c2)CNCC3)cc1Br` [TCMDC-139727], the “% Inhibition” value is 19.9%.

As for `COc1cc2c(cc1N(C(C)C)S(=O)(=O)c1sc3ccc(Cl)cc3c1C)CCNCC2` [TCMDC-141465], the “% Inhibition” value came to 91.42%.

In the case of `CCOC(=O)c1ccc(-n2c(C)cc(C=C3SC(=Nc4ccccc4)N(C4CCCC4)C3=O)c2C)cc1` [TCMDC-125697], the “% Inhibition” value worked out at -3.505%.

For `O=C(O)C(F)(F)F.OCCN1CCN(Cc2ccc(-c3ccc(-c4nc5ccccc5[nH]4)cc3)cc2)CC1` [TCMDC-133025], the “% Inhibition” value is -7.938%.

Turning to `COC(=O)c1cccc(OCCNC2CCN(C[C@H](O)c3ccnc4ccc(OC)cc34)CC2)c1` [TCMDC-140710], the “% Inhibition” value is -10.21%.

Regarding `c1ccc2[nH]c(-c3ccc(-c4ccc(CN5CCN(CCN6CCOCC6)CC5)cc4)s3)nc2c1` [TCMDC-133938], the “% Inhibition” value was found to be 11.37%.

Take `COC(=O)c1cccc(N2CCN(CCCNC(=O)/C(=C/C=C/c3cc4cc(Cl)c(Cl)cc4[nH]3)OC)CC2)c1` [TCMDC-139338]: the “% Inhibition” value is 20.82%.

Regarding `CN1CCN(c2ccc(Cl)cc2NC(=O)C2COc3ccccc3O2)CC1` (stereo not drawn) [TCMDC-124321], the “% Inhibition” value turned out to be 9.444%.

As to `COc1ccc(CNCc2cccc(-c3csc(-c4nc5ccccc5[nH]4)c3)c2)cc1` [TCMDC-132734], the “% Inhibition” value was determined as -55.02%.

For the compound `CCNC(=O)Nc1ccc(N(C)c2ccnc(NC3CC3)n2)cc1` [TCMDC-138763], the “% Inhibition” value is 40.84%.

For `COc1cc2ccccc2cc1OCCCN1CCN(CC(c2ccc(F)cc2)N2CCN(C(C)C)CC2)CC1` (centres unmarked) [TCMDC-135496], the “% Inhibition” value was determined as 103.4%.

Consider `CC1CCN(c2nc(C(=O)NCCc3ccc(Cl)c(Cl)c3)c(C(C)C)s2)CC1` [TCMDC-134836], for which the “% Inhibition” value was found to be 1.732%.

As to `CN1CCN(CC(=O)Nc2cccc(-c3ccc(-c4nc5cc(F)ccc5[nH]4)s3)c2)CC1` [TCMDC-136986], the “% Inhibition” value is given as 9.75%.

On to `NC1CCN(CCc2ccc(NS(=O)(=O)c3ccc(-c4ccccc4)cc3)cc2)CC1` [TCMDC-134085], for which the “% Inhibition” value is on record as 111.6%.

Consider `O=C(NCCc1ccccc1)N(Cc1ccccc1-c1ccc(CNC2CCCC2)cc1)C1CCN(Cc2ccccc2)CC1` [TCMDC-140613], for which the “% Inhibition” value stood at 98.8%.

As for `CCOC(=O)CNCC(=O)c1ccc(OCc2ccccc2)cc1` [TCMDC-131777], the “% Inhibition” value is 33.46%.

With `Cc1cccc2[nH]c(-c3cccc(-c4cccc(NC(=O)c5cccnc5)c4)c3)nc12` [TCMDC-136927], the “% Inhibition” value came to 36.77%.

`Cc1cccc2[nH]c(-c3ccc(-c4ccc(NC(=O)Nc5cccc(C#N)c5)cc4)cc3)nc12` [TCMDC-133196]: the “% Inhibition” value is on record as -20.21%.

In the case of `CC(=O)NCCCCC1NC2(C(=O)N(Cc3ccc(C(C)(C)C)cc3)c3ccccc32)C2C(=O)N(C3CCCCC3)C(=O)C12` (stereo not drawn) [TCMDC-139771], the “% Inhibition” value is 5.053%.

In the case of `Clc1nc(Cl)c2c(ccn2Cc2ccccc2)n1` [TCMDC-137801], the “% Inhibition” value amounted to 10.13%.

As for `CCOC(=O)c1[nH]c(-c2ccc(Cl)cc2)nc1NC(=S)NCCCN1CCOCC1` [TCMDC-138877], the “% Inhibition” value was determined as 37.64%.

With `Oc1cc(Nc2ccnc3cc(I)ccc23)c(F)cc1Cl` [TCMDC-138386], the “% Inhibition” value came out at -3.325%.

As to `CC(=O)Nc1ccc(S(=O)(=O)Nc2c(C)cc(Cc3cnc(N)nc3N)cc2C)cc1` [TCMDC-137632], the “% Inhibition” value is -8.406%.

For `O=C(Cn1c(CCc2cccc(F)c2F)nc(=O)c2ccccc21)N(CCN1CCCCC1)Cc1ccc(-c2ccc(C(F)(F)F)cc2)cc1` [TCMDC-141088], the “% Inhibition” value amounted to 27.65%.

In the case of `Cc1onc(-c2ccccc2)c1C(=O)Nc1nc(-c2ccccn2)nc2ccsc12` [TCMDC-135272], the “% Inhibition” value is given as -61.64%.

For the origin of these results see paper PMC4552634, “A New Set of Chemical Starting Points with Plasmodium falciparum Transmission-Blocking Potential for Antimalarial Drug Discovery” (PLoS ONE, 2015).
